Source: PubChem BioAssay
The source made the active and inactive calls. Unless noted, how the calls were made is not given here.

Experiments:
[1] = resazurin metabolic signal in HepG2 cells – cell-based, resazurin fluorescence, 24 h, PK04 Diversity Set, profiling panel (AID 1172); conditions: HepG2 viability, higher = more signal
[2] = budding yeast growth changes without added modifier – OD600, strain BY4716, 24 h, basal condition, primary screen (AID 1173); conditions: S. cerevisiae BY4716 growth, OD600, 24 h; higher = more signal, called active from +8 up or from −8 down
[3] = viability profiling in MM1S myeloma cells – cell-based, resazurin fluorescence, basal, 24 h, PK04 Diversity Set, profiling panel (AID 1174); conditions: higher = more signal, called active from +8 up or from −8 down;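 further: MM1S multiple myeloma cell line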
[4] = biological target: Dihydroorotate dehydrogenase (quinone), mitochondrial (Plasmodium falciparum (isolate 3D7)) (UniProt Q08210); test: inhibition of P. falciparum DHODH – biochemical, C-terminal His tag, absorbance 600 nm, primary screen (AID 1175); conditions: PfDHODH enzyme, DCIP absorbance 600 nm; higher = more signal, called active from +8 up or from −8 down;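 further: recombinant parasite enzyme with a five histidine tag at its C terminus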
Dihydroorotate dehydrogenase (quinone), mitochondrial (Plasmodium falciparum (isolate 3D7)), sequence (Q08210 whole entry, looked up): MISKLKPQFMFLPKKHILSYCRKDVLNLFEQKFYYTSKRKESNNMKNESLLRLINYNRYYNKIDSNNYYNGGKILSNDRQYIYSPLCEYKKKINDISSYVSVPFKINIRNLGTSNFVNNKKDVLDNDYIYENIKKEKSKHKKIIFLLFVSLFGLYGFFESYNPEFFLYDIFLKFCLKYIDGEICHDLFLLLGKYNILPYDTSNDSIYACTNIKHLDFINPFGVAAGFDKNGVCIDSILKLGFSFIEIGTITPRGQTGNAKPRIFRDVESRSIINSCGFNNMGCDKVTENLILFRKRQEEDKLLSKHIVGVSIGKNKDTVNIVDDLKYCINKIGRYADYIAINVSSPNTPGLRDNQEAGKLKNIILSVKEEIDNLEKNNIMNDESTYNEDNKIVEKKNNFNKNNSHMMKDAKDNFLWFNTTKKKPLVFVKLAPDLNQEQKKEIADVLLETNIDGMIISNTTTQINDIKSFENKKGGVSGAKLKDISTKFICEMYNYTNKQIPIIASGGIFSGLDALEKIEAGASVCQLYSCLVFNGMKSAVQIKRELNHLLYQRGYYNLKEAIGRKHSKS

[5] = inhibition of PAO1 biofilm formation – strain PAO1, LB-PBS medium, absorbance 600 nm, primary screen (AID 1176); conditions: P. aeruginosa PAO1 growth/biofilm, A600, 12 h; higher = more signal
[6] = growth modulation of vineyard yeast isolate – strain RM11-1a, OD600, basal, 24 h, primary screen (AID 1177);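 further: cultures grown under basal conditions with no added stressor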; conditions: S. cerevisiae RM11-1a growth, OD600, 24 h; higher = more signal, called active from +8 up or from −8 down
[7] = growth of efflux-deficient E. coli DRC39 – strain DRC39, OD650, 24 h, E. coli filamentation inducers, primary screen (AID 1178);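 further: growth measured as culture turbidity by optical density at 650 nm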; conditions: E. coli DRC39 acrAB, higher = more signal, called active from +8 up or from −8 down
[8] = growth of efflux-deficient E. coli DRC39 – strain DRC39, OD650, 48 h, E. coli filamentation inducers, primary screen (AID 1179);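 further: screen aims at cell division blockers that make cells filament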; conditions: E. coli DRC39 delta-acrAB growth, higher = more signal, called active from +8 up or from −8 down
[9] = viability profiling in RPMI8226 myeloma cells – cell-based, resazurin fluorescence, basal, 24 h, PK04 Diversity Set, profiling panel (AID 1180); conditions: higher = more signal;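 further: RPMI8826 multiple myeloma cell line at 5000 cells per well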
[10] = biological target: E3 ubiquitin-protein ligase XIAP (Homo sapiens) (UniProt P98170); test: small molecules binding XIAP protein – biophysical, small-molecule microarray, fluorescence 635 nm, primary screen (AID 1181); conditions: higher = more signal;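 further: score merges 667 nm emission and signal to noise over triplicate slides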
E3 ubiquitin-protein ligase XIAP (Homo sapiens), sequence (P98170 whole entry, looked up, the tested form may be a part): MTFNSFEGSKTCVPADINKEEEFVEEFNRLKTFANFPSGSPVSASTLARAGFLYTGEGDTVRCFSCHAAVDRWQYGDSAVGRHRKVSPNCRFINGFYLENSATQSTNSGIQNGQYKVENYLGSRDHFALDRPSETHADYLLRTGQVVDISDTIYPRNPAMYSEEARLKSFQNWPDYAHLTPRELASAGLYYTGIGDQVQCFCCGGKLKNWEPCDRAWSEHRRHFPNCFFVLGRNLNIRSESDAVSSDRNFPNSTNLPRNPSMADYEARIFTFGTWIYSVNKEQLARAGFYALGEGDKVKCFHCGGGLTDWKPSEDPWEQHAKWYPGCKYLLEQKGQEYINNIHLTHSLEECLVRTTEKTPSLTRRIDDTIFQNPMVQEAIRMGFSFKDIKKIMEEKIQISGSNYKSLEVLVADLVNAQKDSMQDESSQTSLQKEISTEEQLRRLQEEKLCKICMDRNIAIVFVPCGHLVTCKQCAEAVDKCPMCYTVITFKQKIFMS

[11] = test system: XIP peptide (Xip251-270) binding; test: XIP fragment 251-270 binding compounds – biochemical, small-molecule microarray, fluorescence 635/667 nm, 0.1 µg/mL protein, primary screen (AID 1182); conditions: fluorescent protein binding, 635 nm, higher = more signal, called active from +8 up or from −8 down
XIP peptide (Xip251-270) = test: compounds binding XIP fragment 251-270 – biochemical, small-molecule microarray, fluorescence 635/667 nm, 0.5 µg/mL protein, primary screen (AID 1183); conditions: fluorescence 635 nm, higher = more signal
[12] = blood-stage malaria parasite viability loss – strain 3D7, DAPI fluorescence, 100 nL, primary screen (AID 1184);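 further: parasites grown inside human red blood cells in medium with human serum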; conditions: P. falciparum 3D7 growth, 3 d, higher = more signal
[13] = biological target: Homeobox protein Hox-A13 (Mus musculus) (UniProt Q62424); test: disruptors of Hoxa13 oligonucleotide interaction – biochemical, fluorescence polarization, labeled oligonucleotide, primary screen (AID 1185); conditions: Hoxa13:DNA binding, 15 min, higher = more signal, called active from +8 up or from −8 down
Homeobox protein Hox-A13 (Mus musculus), sequence (Q62424 whole entry, looked up): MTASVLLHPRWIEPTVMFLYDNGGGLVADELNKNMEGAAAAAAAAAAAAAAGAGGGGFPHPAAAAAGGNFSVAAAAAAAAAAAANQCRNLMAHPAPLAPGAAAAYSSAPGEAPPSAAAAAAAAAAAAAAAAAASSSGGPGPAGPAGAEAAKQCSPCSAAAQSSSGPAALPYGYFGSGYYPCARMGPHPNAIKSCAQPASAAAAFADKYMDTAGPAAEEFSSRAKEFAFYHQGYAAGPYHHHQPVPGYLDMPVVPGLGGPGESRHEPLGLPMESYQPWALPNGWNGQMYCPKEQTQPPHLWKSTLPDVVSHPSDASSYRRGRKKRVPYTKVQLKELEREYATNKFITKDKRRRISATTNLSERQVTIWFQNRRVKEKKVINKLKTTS

[14] = blockers of DNA damage checkpoint Chk1 activation – imaging, HeLa, hydroxyurea, phospho-Chk1 antibody, percent positive cells, primary screen (AID 1186); conditions: hydroxyurea-induced phospho-Chk1 immunofluorescence imaging, higher = more signal
[15] = blockers of DNA damage checkpoint Chk1 activation – imaging, HeLa, hydroxyurea, phospho-Chk1 nuclear intensity, primary screen (AID 1187); conditions: hydroxyurea-induced phospho-Chk1 immunofluorescence imaging, higher = more signal

Structure (SMILES)	z-score [1]	z-score [2]	z-score [3]	composite z-score [4]	z-score [5]	z-score [6]	z-score [7]	z-score [8]	z-score [9]	composite z-score [10]	composite z-score [11]	composite z-score (XIP peptide (Xip251-270))	z-score [12]	z-score [13]	z-score [14]	z-score [15]
C=CCC(OC(C)=O)[C@@H]1[C@@H](N(Cc2cc3ccccc3o2)C(=O)Cc2ccc(OC)cc2)c2cc(OCCCO)ccc2N1C(=O)Cc1ccc(OC)cc1 (stereo partly drawn)	-1.28	-1.01 (inactive)	-0.0297 (inactive)	0.707 (inactive)	0.198 (inactive)	-0.133 (inactive)	-0.184 (inactive)	-0.578 (inactive)	-0.561	0.0345	0.394 (inactive)	-0.503	-1.96	-2.81 (inactive)	0.954 (inactive)	0.799 (inactive)
COC(=O)[C@@]1(CCS(=O)(=O)c2ccccc2)N=C(c2ccc(OCCCO)cc2)O[C@H]1c1ccccc1N=[N+]=[N-]	-0.705	0.905 (inactive)	-2.87 (inactive)	-0.279 (inactive)	0.246 (inactive)	1.09 (inactive)	0.399 (inactive)	-1.12 (inactive)	-1.64	-0.0374	1.61 (inactive)	0.79	-1.98	-3.19 (inactive)	-0.305 (inactive)	-0.0592 (inactive)
COC(=O)[C@@]1(CCC(=O)OC(C)(C)C)N=C(c2ccc(OCCCO)cc2)O[C@H]1c1ccccc1CN=[N+]=[N-]	0.118	0.696 (inactive)	-1.79 (inactive)	0.507 (inactive)	0.563 (inactive)	1.56 (inactive)	0.224 (inactive)	-0.0915 (inactive)	-2.11	0.165	1.63 (inactive)	0.512	-2.27	-1.11 (inactive)	-0.25 (inactive)	0.0025 (inactive)
C=CC[C@@]1(C(=O)N(C)C)N=C(c2ccc(OCCCO)cc2)O[C@@H]1c1ccccc1	0.879	-2.54 (inactive)	-0.235 (inactive)	0.13 (inactive)	0.95 (inactive)	-0.422 (inactive)	-0.936 (inactive)	-0.649 (inactive)	0.267	-0.33	0.98 (inactive)	0.425	-0.76	-6.79 (inactive)	0.343 (inactive)	0.0811 (inactive)
Cc1ccc(S[C@]2(C(=O)NC3CC3)CC(=O)N(Cc3cc(C(F)(F)F)cc(C(F)(F)F)c3)[C@@H]2c2ccc(CO)cc2I)cc1	0.411	-5.11 (inactive)	-2.78 (inactive)	-3.55 (inactive)	0.944 (inactive)	-1.6 (inactive)	0.0621 (inactive)	0.108 (inactive)	-2.23	0.723	0.102 (inactive)	0.679	0.496	-2.13 (inactive)	0.505 (inactive)	0.924 (inactive)
C=CCC(OC(C)=O)[C@@H]1[C@@H](N(Cc2cc3ccccc3o2)C(=O)c2ccc(-c3ccccc3)cc2)c2cc(OCCCO)ccc2N1C(=O)c1ccc2ccccc2n1 (stereo partly drawn)	-0.0694	0.848 (inactive)	0.943 (inactive)	0.706 (inactive)	0.35 (inactive)	0.913 (inactive)	0.965 (inactive)	0.553 (inactive)	0.97	-0.0818	-0.341 (inactive)	-0.317	-1.49	-1.34 (inactive)	-0.203 (inactive)	-0.103 (inactive)
CN(C)C(=O)[C@]1(Cc2ccccc2)N=C(c2ccc(OCCCO)cc2)O[C@@H]1c1ccccc1	0.0784	-1.32 (inactive)	0.324 (inactive)	0.179 (inactive)	-0.304 (inactive)	0.597 (inactive)	-0.809 (inactive)	-0.591 (inactive)	-0.247	0.125	0.895 (inactive)	0.851	-2.38	-6.32 (inactive)	-0.752 (inactive)	-0.755 (inactive)
CC(C)C[C@@H]1NC(=O)[C@@H]2C[C@H](C(=O)O)[C@H](c3ccc(O)cc3)N2C1=O	-1.68	-0.568 (inactive)	1.18 (inactive)	0.372 (inactive)	0.407 (inactive)	-1.11 (inactive)	2.14 (inactive)	1.94 (inactive)	1.16	0.254	1.84 (inactive)	0.705	-0.26	-3.43 (inactive)	0.873 (inactive)	0.918 (inactive)
CC(C)[C@@H](C(=O)O)n1cc(-c2ccccc2)nn1	-0.606	-0.291 (inactive)	-0.372 (inactive)	-0.207 (inactive)	-0.145 (inactive)	-0.618 (inactive)	0.0178 (inactive)	-0.279 (inactive)	-0.874	0.0402	0.767 (inactive)	0.237	0.273	-0.769 (inactive)	0.391 (inactive)	0.0268 (inactive)
COC(=O)[C@@]1(Cc2ccc(F)cc2)[C@H]2c3cc(C(=O)N4CCCC4)n(CCO)c3C[C@H]2CN1C(=O)c1ccccc1	-0.31	0.894 (inactive)	-1.38 (inactive)	-0.757 (inactive)	-0.278 (inactive)	0.302 (inactive)	0.0412 (inactive)	-0.654 (inactive)	-0.908	-0.16	-0.33 (inactive)	0.676	-1.26	-5.44 (inactive)	-0.961 (inactive)	-0.836 (inactive)
CCN(CC)c1ccc(N2CC=CC34O[C@@H]5C=CCOC(=O)[C@@H]5[C@H]3C(=O)N(CCCO)[C@@H]4C2=O)cc1 (stereo partly drawn)	-0.527	-0.746 (inactive)	0.242 (inactive)	-1.47 (inactive)	0.537 (inactive)	-0.049 (inactive)	1.27 (inactive)	0.715 (inactive)	0.4	0.107	0.309 (inactive)	0.306	-1.55	-4.02 (inactive)	-0.232 (inactive)	-0.569 (inactive)
Cc1ccc(S[C@]2(C(=O)NCC(F)(F)F)CC(=O)N(C3CCCCC3)[C@@H]2c2ccc(CO)cc2)cc1	-0.473	-0.0396 (inactive)	0.273 (inactive)	-1.41 (inactive)	0.0309 (inactive)	0.309 (inactive)	0.457 (inactive)	1.01 (inactive)	0.149	-0.155	0.23 (inactive)	0.201	-0.703	-3.04 (inactive)	-0.418 (inactive)	-0.25 (inactive)
COCCOC(=O)N1C(=O)[C@@]2(c3cc(C#CC4=CCCCC4)ccc31)[C@H](C(=O)N1CCc3cc(OC)c(OC)cc3C1)[C@H]1C(=O)O[C@H](c3ccccc3)[C@H](c3ccccc3)N1[C@@H]2c1ccc(O)cc1	-0.03	0.935 (inactive)	-0.0713 (inactive)	0.0434 (inactive)	0.802 (inactive)	2.23 (inactive)	-0.724 (inactive)	-0.169 (inactive)	0.485	0.072	1.49 (inactive)	0.795	-1.8	0.129 (inactive)	-0.0825 (inactive)	0.246 (inactive)
COCCn1c(C(=O)N2CCCC2)cc2c1C[C@H]1CN(C(=O)c3ccccc3)[C@@](Cc3ccccc3)(C(=O)OC)[C@@H]21	-0.171	0.859 (inactive)	-0.738 (inactive)	0.132 (inactive)	0.535 (inactive)	1.41 (inactive)	-0.16 (inactive)	-0.0447 (inactive)	-0.923	0.369	1.06 (inactive)	0.857	-1.22	-6.05 (inactive)	0.206 (inactive)	0.412 (inactive)
C=CCNC(=O)[C@@H]1[C@H]2C(=O)O[C@H](c3ccccc3)[C@H](c3ccccc3)N2[C@H](c2ccccc2OCCO)[C@@]12C(=O)N(C(=O)OCCOC)c1ccc(C#CCCO)cc12	-0.301	0.858 (inactive)	-1.02 (inactive)	-0.202 (inactive)	1.32 (inactive)	2.15 (inactive)	0.251 (inactive)	0.569 (inactive)	-1.56	-0.0347	0.397 (inactive)	0.683	-2.09	-1.71 (inactive)	-0.37 (inactive)	-0.538 (inactive)
O=C1C2C=CC(C(O)C(c3ccccc3)c3ccccc3)N(Nc3ccccc3)C2C(=O)N1c1ccccc1 (stereo not drawn)	0.9	-0.659 (inactive)	-1.05 (inactive)	1.09 (inactive)	1.26 (inactive)	0.347 (inactive)	-0.615 (inactive)	-0.0085 (inactive)	-0.403	0.34	2.35 (inactive)	0.722	-0.28	-1.33 (inactive)	-0.571 (inactive)	-0.706 (inactive)
COc1ccc([Si](C)(C)[C@@H]2[C@@H](CCO)O[C@]3(C(=O)N(Cc4ccccc4)c4ccc(N5C(=O)c6ccccc6Oc6ccccc65)cc43)[C@H]2C)cc1	1.09	1.84 (inactive)	-1.3 (inactive)	-0.641 (inactive)	0.225 (inactive)	3.88 (inactive)	0.727 (inactive)	0.435 (inactive)	-1.81	-0.157	0.664 (inactive)	0.299	-0.119	-1.08 (inactive)	-0.83 (inactive)	-0.253 (inactive)
C=CC(CO)NC(=O)OCC1c2ccccc2-c2ccccc21 (stereo not drawn)	0.072	-1.46 (inactive)	0.358 (inactive)	-1.28 (inactive)	0.0117 (inactive)	-0.917 (inactive)	-0.712 (inactive)	-0.616 (inactive)	0.388	-0.125	1.62 (inactive)	0.162	1.42	0.0393 (inactive)	0.145 (inactive)	0.42 (inactive)
